# Assay outcomes: PubChem BioAssay, several laboratories
# In the library only some 2.9% were active in any assay of this set; here they are far more common.
# ERa coact pot – enhancers of ERα–SRC-1 coactivator binding, primary screen, biochemical, TR-FRET, ERα LBD, low estradiol; Estrogen receptor (Homo sapiens), P03372; TR-FRET ERalpha-LBD/SRC-Cy5 coactivator binding, 2 h; 100 = basal binding, no effect; coactivator binding (% of control), % at 25.6 µM; 86,000 compounds, 1.3% hits; in the data active = activity above about 200%;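 note: binding measured in presence of low estradiol as agonist stimulus; 0% = peptide alone without receptor and 100% = receptor with peptide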
# ERb coact inh – inhibitors of ERβ-SRC1 coactivator interaction, primary screen, biochemical, TR-FRET, ERβ LBD, SRC-1 peptide; Estrogen receptor beta (Homo sapiens), Q92731; TR-FRET ER-beta LBD / SRC1-Cy5 peptide binding; receptor agonist-loaded with 1 µM estradiol; inhibition, % at 25.6 µM; 86,000 compounds, 1.3% hits;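 active = compounds whose percent inhibition of the receptor-coactivator binding signal exceeds about 50% in the single-dose screen, limit read from the data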;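 note: 0% = receptor plus peptide wells without compound and 100% = peptide-only wells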
# Target sequence (Q92731 whole entry, looked up, the tested form may be a part): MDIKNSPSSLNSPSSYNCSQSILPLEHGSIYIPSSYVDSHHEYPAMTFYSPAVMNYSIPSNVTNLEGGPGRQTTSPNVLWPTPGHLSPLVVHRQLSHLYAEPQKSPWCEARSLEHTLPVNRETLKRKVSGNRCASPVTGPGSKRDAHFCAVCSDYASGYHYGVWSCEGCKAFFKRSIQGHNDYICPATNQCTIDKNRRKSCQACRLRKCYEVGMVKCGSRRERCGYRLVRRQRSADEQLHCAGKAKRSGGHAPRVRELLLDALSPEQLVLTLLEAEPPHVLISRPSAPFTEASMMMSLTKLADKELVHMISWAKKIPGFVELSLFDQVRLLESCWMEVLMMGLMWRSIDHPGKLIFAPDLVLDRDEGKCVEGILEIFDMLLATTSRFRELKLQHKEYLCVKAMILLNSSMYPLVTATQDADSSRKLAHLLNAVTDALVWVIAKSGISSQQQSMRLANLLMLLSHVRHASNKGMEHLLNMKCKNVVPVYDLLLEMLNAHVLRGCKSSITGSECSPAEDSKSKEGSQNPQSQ
# MRP1 act – H69AR viability gain despite doxorubicin, primary screen, MRP-1 activator project, H69AR cells, CellTiter-Glo; viability rescue; viability increase, % at 10 µM; 140,000 compounds, 0.61% hits; AID 799, 2007;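 active = viability gain under doxorubicin at or above a set limit, the compound median plus 3 SD, cut at about 4.7% in these data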;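 note: MRP-1 overexpressing cells given doxorubicin 25 µM after compound pretreatment; 18-22 h compound pretreatment then 72 h with doxorubicin before readout; 0% = doxorubicin-only wells and 100% = vehicle-treated cells without doxorubicin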
# ERa coact inh – ERα–SRC-1 coactivator interaction inhibitors, primary screen, biochemical, TR-FRET, ERα LBD, estradiol-bound | 86,000 compounds, 1.7% hits | Estrogen receptor (Homo sapiens), P03372 | TR-FRET ER-alpha LBD / SRC-1 peptide | inhibition, % at 25.6 µM; in the data active = inhibition above about 50%;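 note: 0% = receptor plus peptide control and 100% = peptide only without receptor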
# Smad3 FoxH1 inh – Smad3/FoxH1 peptide binding inhibitors, primary screen, biochemical, TR-FRET; Mothers against decapentaplegic homolog 3 (Homo sapiens), P84022; AID 630, 2007; 88,000 compounds, 0.29% hits; TR-FRET Smad3/Dy647-FoxH1 peptide binding, europium anti-His; inhibition, % at 25 µM;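 active = compounds that reduce the energy-transfer binding signal between the protein and its labelled peptide by more than half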;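 note: 0% = Smad3 plus labelled peptide maximal FRET and 100% = peptide-only background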
# MRP resist rev – reversal of MRP1-mediated doxorubicin resistance, primary screen, H69AR cells, doxorubicin co-treatment; H69AR cells + 2 uM doxorubicin, CellTiter-Glo, 72 h; differential viability (reversal), % at 10 µM; 85,000 compounds, 0.04% hits;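 active = viability drop by adding the cancer drug above about 55%, with treated viability meeting a 40% cutoff, limit read from the data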;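 note: viability without doxorubicin minus viability with 2 µM doxorubicin for each compound; larger differential means the compound sensitizes cells more to doxorubicin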
# Numbers without * were called inactive; x = no result given; [ ] = another dose, or the depositor's remark.
SMILES,ERa coact pot,ERb coact inh,MRP1 act,ERa coact inh,Smad3 FoxH1 inh,MRP resist rev
N#Cc1ccc(-c2cccnc2)nc1SCC(=O)Nc1sc2c(c1C#N)CCC2,53,66*,0,85*,4,-5
COc1ccc2c(Cl)cc(NC(=S)Nc3ccccc3)nc2c1,x,x,x,x,-1,x
COC(=O)c1ccc(CSc2ncnc3c2oc2ccccc23)o1,234*[fluorescence artefact?],56*[fluorescence artefact?],1,41,62*[fluorescence artefact?],0
CCn1c(COc2ccc(Cl)cc2)nnc1SCc1ccc(C#N)cc1,115,-4,1,-6,-5,26
Cc1cc2ccccc2c[n+]1CC(O)C[n+]1cc2ccccc2cc1C,x,x,x,x,-9,x
CCC(C)(C)n1nnnc1C(c1cc2cc(C)cc(C)c2[nH]c1=O)N1CCCC1 (centres undefined),x,x,-4,x,x,x
CC1=CC(=C2C(=O)c3ccccc3C2=O)C=C(C)O1,884*[fluorescence artefact?],3,-3,8,-10,-78
Cc1cc(NC(=O)c2cccc(C(=O)Nc3cc(C)on3)n2)no1,292*,11,-4,16,35,2
Cc1nc2c(sc3nc4c(cc32)COC(C)(C)C4)c(=O)n1CC(=O)NCc1ccco1,78,24,0,13,-8,-8
CCCCOc1ccc(N=Cc2cccs2)cc1,x,x,-2,x,x,x
COc1nccnc1NS(=O)(=O)c1ccc(NS(=O)(=O)c2ccc(NC(C)=O)cc2)cc1,83,-2,-2,3,4,-15
COc1ccccc1-c1nn2c(-c3ccc(C(C)(C)C)cc3)nnc2s1,241*,42,x,44,10,-1
Oc1ccccc1-c1cc(-c2ccccc2)no1,x,x,-4,x,x,x
Cc1cccc(NC(=O)C2CCN(c3nc(C)cc(C)n3)CC2)c1,115,55*[fluorescence artefact?],0,0,7,4
CN(C)CCNCCN,x,x,x,x,5,x
COc1ccccc1C(=O)Nc1nnc(-c2ccco2)s1,242*,14,-2,12,-4,-24
Cn1c(C(=O)NCCN2CCOCC2)cc2c(=O)n(C)c3ccccc3c21,90,-5,-3,-5,-6,-6
COc1ccc(C(c2nnnn2C2CCCC2)N2CCN(C3CCCC3)CC2)cc1OC (centres undefined),123,-4,-1,-9,-6,-11
CCOc1ccc(-c2nnc3sc(-c4ccccc4OC)nn23)cc1,941*[fluorescence artefact?],4,x,-27,-12,-4
Cc1ccc2cc3cc(C(=O)NCc4ccc5c(c4)OCO5)oc3nc2c1,125,35,-6,51*[fluorescence artefact?],9,-10
O=C(c1cc(-c2ccc(Cl)cc2)n(-c2ccc(Cl)cc2)n1)N1CCOCC1,x,x,-3,x,x,x
CCNC(=O)NC(=O)COc1ccccc1C#N,332*[fluorescence artefact?],-24,0,-25,-10,8
O=C(NNc1c(Cl)cc(Cl)cc1Cl)C1CCC1,x,x,-2,x,x,x
CN(c1ccccc1C(=O)O)S(=O)(=O)c1ccc2c3c(cccc13)C(=O)N2,31,62*,0,57*,-4,0
C/C(N[O-])=C(\C)[N+]([O-])=[Rh][Cl].CC(=N\[O-])/C(C)=N/[O-].NC(N)=[SH+],x,x,x,x,-2,x
SMILES,ERa coact pot,ERb coact inh,MRP1 act,ERa coact inh,Smad3 FoxH1 inh,MRP resist rev
Cc1noc(C)c1COC(=O)c1cc2c(C)nn(-c3ccc(F)cc3)c2s1,150,59*[fluorescence artefact?],x,74*[fluorescence artefact?],9,-8
Nc1nccc(Nc2ccc(S(N)(=O)=O)cc2)n1,x,x,x,x,4,x
CCOC(=O)c1nn(-c2ccc(Cl)cc2)c2nc(CC)c(C#N)c(=O)n12,202*,3,0,12,25,-3
CCOc1ccc2nc(Nc3nc(CSc4nnnn4-c4ccccc4)cc(=O)[nH]3)nc(C)c2c1,216*[fluorescence artefact?],39,-3,70*[fluorescence artefact?],-8,0
Cc1sc2nc(C3CC3)nc(N3CCN(S(=O)(=O)c4ccc(F)cc4)CC3)c2c1C,174,10,6.6*,5,-1,-21
O=C(O)[C@H](Cc1ccccc1)N1C(=O)c2ccccc2C1=O,x,x,x,x,-7,x
C=CCNC(=S)NNC(=O)COc1ccc(Br)cc1,x,x,6.4*,x,x,x
CCCOc1ccc(N)cc1N,-3,99*[fluorescence artefact?],2,99*[fluorescence artefact?],9,-14
CCc1[nH]nc2c1C(c1ccc(Br)s1)C(C#N)=C(N)O2 (centres undefined),79,-8,-3,0,-2,1
Cc1cc(C)cc(OCC(=O)Nc2ccc(F)cc2)c1,79,-9,1,9,0,-1
CCN(CC)C[C@@H](O)c1ccc2ccc3ccccc3c2c1,x,x,x,x,-11,x
CC(=O)C1=C(O)C=C(c2ccco2)CC1c1ccco1 (centres undefined),86,50*[fluorescence artefact?],-2,17,-3,21
O=C(CSc1nnnn1-c1ccccc1)CSc1nnnn1-c1ccccc1,x,x,-1,x,x,x
CCn1c(CNC(=O)COc2ccc(C(C)C)cc2)nnc1SCC(=O)Nc1ccccc1C(C)C,x,x,6.2*,x,x,x
N#Cc1c(N)nc(SCc2ccncc2)c(C#N)c1-c1cccs1,267*[fluorescence artefact?],-6,-2,-1,3,-16
Cc1ccc(NC(=O)c2noc3c2CCc2ccccc2-3)cc1,100,-8,-1,-3,-10,-16
c1ccc(Cn2nnnc2CN2CCN(Cc3ccc4c(c3)OCO4)CC2)cc1,209*,0,-3,6,8,-10
Cc1ccc(/C=C2\SC(=S)N(CCC(=O)NNC(=O)c3cccnc3)C2=O)cc1,x,x,8.7*,x,x,x
NC(=O)CSc1nnc(Cc2csc(Nc3ccccc3)n2)n1Cc1ccccc1,111,0,0,-2,86*,10
O=C(CSc1nnc(-c2cccs2)n1CC1CCCO1)c1cc2ccccc2o1 (centres undefined),94,9,-3,19,7,-3
O=C(c1cc2ncc(Br)cn2n1)N1CCN(C(=O)c2ccco2)CC1,46,52*,-2,61*,3,x
Cc1ccc(-c2cc(C(=O)NC3=NCCS3)c3cc(Br)ccc3n2)o1,281*[fluorescence artefact?],25,-1,52*[fluorescence artefact?],-24,-5
CN1C(=O)c2oc3ccccc3c(=O)c2C1c1ccccn1 (centres undefined),101,5,0,0,8,1
